Assay [1] is described as follows: NFAT Signaling Pathway (AID 444; active = well fitted curve in either direction with a large enough effect, not every such curve was filed as active;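 note: carbachol stimulus at about its EC50 of 1 µM final; % is set by controls: 0 for no effect and ±100 for the full control effect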). The note with it: Jurkat NFAT-bla M1, carbachol, beta-lactamase ratio, 5 h; at 17.2 µM (top of the series) unless noted. A digest of the protocol:
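Jurkat cells carrying an NFAT-driven β-lactamase reporter and co-transfected muscarinic M1 receptor were treated with compound plus carbachol (1 uM final, an EC50 level) for 5 h at 37 °C. CCF4 loading followed for 1 h at RT; 460/530 nm ratio gave %activity.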

A short description of assay [2]: Stat Signaling Pathway (AID 446; active = well fitted curve in either direction with a large enough effect, not every such curve was filed as active;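 note: ME-180 cervical cancer cells given 40 pM IL-6 alongside compound; SIE-controlled beta-lactamase reporter measured as 460/530 nm FRET emission ratio; % is set by controls: 0 for no effect and ±100 for the full control effect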). The note with it: ME-180 SIE beta-lactamase reporter, IL-6 stimulated, 5 h; at 17.2 µM (top of the series) unless noted. The gist of the method:
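Reporter line: ME-180 cervical carcinoma, SIE-beta-lactamase. Treatment: compound with 40 pM IL-6, 5 hrs, 37 C, in low-serum OPTI-MEM with 10 mM HEPES pH 7.3. Detection: 460/530 nm fluorescence.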

For assay [3], the target named is Glucocorticoid receptor (Homo sapiens) (UniProt P04150). The assay is described as follows: GR-GFP Redistribution (AID 450;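 active = compounds whose dose series gives a full or clear partial fitted curve of increased nuclear translocation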; note: potency is the fitted concentration of half-maximal effect).
Glucocorticoid receptor (Homo sapiens), sequence (P04150 whole entry, looked up, the tested form may be a part): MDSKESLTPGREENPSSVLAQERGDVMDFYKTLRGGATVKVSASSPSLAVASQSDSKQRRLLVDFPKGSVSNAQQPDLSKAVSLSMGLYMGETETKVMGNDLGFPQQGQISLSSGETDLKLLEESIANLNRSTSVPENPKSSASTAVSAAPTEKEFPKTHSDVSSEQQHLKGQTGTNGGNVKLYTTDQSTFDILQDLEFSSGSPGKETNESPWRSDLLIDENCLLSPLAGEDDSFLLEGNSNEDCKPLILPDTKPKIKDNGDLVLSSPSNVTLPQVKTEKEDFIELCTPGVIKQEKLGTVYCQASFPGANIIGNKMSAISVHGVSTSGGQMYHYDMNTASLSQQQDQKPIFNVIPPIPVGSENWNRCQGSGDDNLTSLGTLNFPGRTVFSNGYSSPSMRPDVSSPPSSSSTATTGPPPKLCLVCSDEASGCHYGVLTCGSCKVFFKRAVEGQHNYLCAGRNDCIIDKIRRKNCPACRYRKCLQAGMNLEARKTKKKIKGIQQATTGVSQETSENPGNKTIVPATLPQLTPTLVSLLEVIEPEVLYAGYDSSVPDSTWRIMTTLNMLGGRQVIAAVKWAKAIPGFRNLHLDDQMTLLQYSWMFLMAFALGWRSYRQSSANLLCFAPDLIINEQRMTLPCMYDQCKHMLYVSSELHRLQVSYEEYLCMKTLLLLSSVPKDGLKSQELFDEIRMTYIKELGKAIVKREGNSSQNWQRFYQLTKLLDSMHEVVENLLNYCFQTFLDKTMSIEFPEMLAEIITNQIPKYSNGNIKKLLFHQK
For assay [4] the target is unchanged. Put plainly: GR-EFC Redistribution (AID 451; calls by dose curve; note: potency is the fitted concentration of half-maximal effect). The note with it: CHO-K1 GR-EFC translocation, beta-gal luminescence, 2 h. A digest of the protocol: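 CHO-K1 cells stably expressing nuclear-localized β-gal enzyme acceptor and GR fused C-terminally to the enzyme donor fragment; ligand-driven nuclear translocation restores β-gal by complementation. Compounds titrated up to 46 uM final, 2 h at 37 °C; luminescence read.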

In assay [5] the target is Mitogen-activated protein kinase 10 (Mus musculus) (UniProt Q61831). The assay is described as follows: JNK3 AlphaScreen Assay (AID 530; active = well fitted curve in either direction with a large enough effect, not every such curve was filed as active;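 note: kinase came from lysate of stimulated human HepG2 cells; signal reports phosphorylation of biotinylated GST-cJun 1-79 at Ser73 with 10 µM ATP; % is set by controls: 0 for no effect and ±100 for the full control effect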). The gist of the method:
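Inhibitors reduce antibody binding to phosphorylated biotin-cJun, lowering AlphaScreen luminescence. Lysates from HepG2 cells pre-activated by IL-1beta plus TNF-alpha supplied JNK3; compounds were titrated.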

Assay [6] addresses Guanine nucleotide-binding protein G(i) subunit alpha-1 (Homo sapiens) (UniProt P63096). The assay is described as follows: qHTS Assay for Inhibitors of RGS12 GoLoco Motif Activity (Green Fluorophore) (AID 879).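 Note: 0% = labeled peptide with Gαi1 and full inhibition = labeled peptide alone without protein; negative values mean loss of peptide binding seen as reduced polarization.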 The gist of the method:
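Fluorescence polarization assay: 50 nM Gαi1 with 10 nM FITC-labeled RGS12 GoLoco peptide in 10 mM Tris pH 7.5, 150 mM NaCl, 0.1 mM GDP, 0.05% NP40, 10 min at room temperature with compound.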

Assay [7] can be described thus: qHTS Assay for Identification of Small Molecule Antagonists for NFkB Signaling Pathway (AID 895; active = well fitted inhibition curve with a large enough effect in the signal ratio, with a control signal flat, not every such curve was filed as active; the % refers to the signal ratio; note: % is set by controls: 0 for no effect and ±100 for the full control effect). A digest of the protocol: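 NFkB-bla ME-180 cervical carcinoma cells with beta-lactamase reporter under NFkB response element; compounds added, then TNF alpha at 10 pM final (EC50), 5 h at 37 C. LiveBLAzer substrate 2 h, room temperature; emission 460/530 nm at 405 nm excitation.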

Assay [8] in a line: qHTS Assay for Identification of Small Molecule Antagonists for Thrombopoietin (TPO) Signaling Pathway (AID 918). Note: potency is the fitted concentration of half-maximal effect; nearly all actives have a fitted effect of over 60% in size. The conditions noted are these: TPO-dependent cell signaling reporter, antagonist mode. The gist of the method: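 Ba/F3 (murine, hTPO-R, GPIIb-luc reporter); overnight IL-3 withdrawal; cpd + TPO 26 pM final (EC50); 24 h 37 C/5% CO2; Steadylite luminescence after 10 min RT.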

For assay [9], the target named is Muscarinic acetylcholine receptor M1 (Rattus norvegicus) (UniProt P08482). The assay is described as follows: qHTS Assay for Antagonists of Acetylcholine Muscarinic M1 Receptor: Kinetic Measurement of Intracellular Calcium Response (AID 943).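 Note: Fluo-4 calcium signal as peak divided by basal fluorescence over 4 min; nearly all actives have a fitted effect of over 75% in size.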 The gist of the method: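 Rat M1-CHO cells, 2000/well, overnight → Fluo-4 no-wash dye with probenecid, 1 h 37C → compound 10 min, room temp → basal read 6 s → carbachol EC80 (100 nM) → 4 min kinetic read; peak/basal.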
Muscarinic acetylcholine receptor M1 (Rattus norvegicus), sequence (P08482 whole entry, looked up): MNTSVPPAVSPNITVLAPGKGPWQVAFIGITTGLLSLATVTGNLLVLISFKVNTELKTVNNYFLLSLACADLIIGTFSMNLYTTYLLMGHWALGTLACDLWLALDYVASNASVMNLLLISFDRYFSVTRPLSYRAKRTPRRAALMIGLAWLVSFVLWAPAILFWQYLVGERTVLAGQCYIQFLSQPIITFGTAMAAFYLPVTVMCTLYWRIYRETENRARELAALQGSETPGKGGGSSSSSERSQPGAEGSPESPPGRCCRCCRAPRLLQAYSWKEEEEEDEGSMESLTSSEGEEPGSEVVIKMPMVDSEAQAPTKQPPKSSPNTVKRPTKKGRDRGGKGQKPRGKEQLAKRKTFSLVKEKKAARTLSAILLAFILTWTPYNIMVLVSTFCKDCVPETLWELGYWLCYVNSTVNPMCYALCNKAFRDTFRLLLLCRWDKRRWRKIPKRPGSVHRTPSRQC

For assay [10] the target is unchanged. Put plainly: qHTS Assay for Antagonists of Acetylcholine Muscarinic M1 Receptor: Measurement of IP-One Response (AID 944). Note: nearly all actives have a fitted effect of over 75% in size. A digest of the protocol:
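M1-CHO (rat), 2000 cells/well, overnight recovery; cpd 10 min; carbachol EC80 (200 nM), 30 min, HEPES buffer + 50 mM LiCl pH 7.4; IP-One HTRF, Ex 337, Em 620/665 nm.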

The target of assay [11] is Pyruvate kinase (Leishmania mexicana) (UniProt Q27686). Put plainly: qHTS Validation Assay for Inhibitors of Leishmania Mexicana Pyruvate Kinase (AID 945).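 Note: 0% = DMSO only neutral control wells.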 The gist of the method:
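LmPYK E451W 0.2 nM; 0.5 mM PEP, 0.1 mM ADP, 7 mM MgCl2, 50 mM KCl, imidazole pH 7.2, 0.01% Tween 20, 0.05% BSA; 1 h RT; PKLight luminescence; DMSO-normalized.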

The target in assay [12] is Pyruvate kinase PKM (Homo sapiens) (UniProt P14618). Put plainly: qHTS Assay for Activators of Human Muscle Pyruvate Kinase (AID 954; active = well fitted curve in the direction sought with a large enough effect, not every such curve was filed as active;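 note: 0% = uninhibited enzyme and -100% = no enzyme or full thiadiazolimine inhibition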). The gist of the method:
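Human PKM2 activity is measured as ATP generation, detected by luciferase-coupled luminescence. The enzyme (0.1 nM) acts on 0.5 mM PEP and 0.1 mM ADP for 1 h at ambient temperature; data are normalized to uninhibited and full-inhibition wells.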

Assay [13] deals with Alpha-galactosidase A (Homo sapiens) (UniProt P06280). Put plainly: Counterscreen for Glucocerebrosidase Inhibitors: qHTS Assay for Human alpha-Galactosidase at pH 4.5 (AID 992). Note: 0% is about no effect. A digest of the protocol: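 Quantitative HTS: compounds tested from 0.7 nM up to 77 uM against 2 nM enzyme with 80 uM 4-MU alpha-D-galactopyranoside. The 20 min room-temperature reaction is stopped with 1M NaOH/1M glycine, pH 10.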
Alpha-galactosidase A (Homo sapiens), sequence (P06280 whole entry, looked up): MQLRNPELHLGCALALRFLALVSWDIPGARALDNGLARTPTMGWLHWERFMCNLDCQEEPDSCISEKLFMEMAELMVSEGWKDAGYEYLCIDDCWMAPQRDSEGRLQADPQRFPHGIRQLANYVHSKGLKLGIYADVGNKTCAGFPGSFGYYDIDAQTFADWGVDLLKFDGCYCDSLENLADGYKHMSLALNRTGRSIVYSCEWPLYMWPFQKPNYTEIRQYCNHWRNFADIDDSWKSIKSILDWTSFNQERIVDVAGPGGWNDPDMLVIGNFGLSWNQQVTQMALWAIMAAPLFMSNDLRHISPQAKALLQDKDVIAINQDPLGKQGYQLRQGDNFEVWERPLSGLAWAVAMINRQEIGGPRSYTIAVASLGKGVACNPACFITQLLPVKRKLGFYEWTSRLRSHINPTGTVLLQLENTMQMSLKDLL

Assay [14] addresses alpha-glucosidase (Oryza sativa, rice) (UniProt Q653V4). Put plainly: Counterscreen for Glucocerebrosidase Inhibitors: qHTS Assay for Rice alpha-Glucosidase at pH 5.0 (AID 997).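 Note: 0% = full activity with enzyme and -100% = basal without enzyme.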 A digest of the protocol: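 Rice alpha-glucosidase (4 nM final) with 400 uM 4-methylumbelliferyl-alpha-D-glucopyranoside in citrate buffer pH 5.0, 20 min at room temperature, stopped at pH 10; fluorescence 365/440 nm, compounds 0.7 nM–77 uM, AC50 from Hill fits.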

Assay [15] addresses 3',5'-cyclic-AMP phosphodiesterase 4B (Homo sapiens) (UniProt Q07343). The assay is described as follows: qHTS Assay for Inhibitors of PDE-IV (AID 607; active = well fitted activation curve with a large enough effect in the main read-out, with a control signal flat, not every such curve was filed as active; note: % of control where 0% means no effect). The gist of the method: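 Cell-based read-out of cAMP via a modified cyclic nucleotide-gated channel and membrane potential dye (535/590 nm) in HEK293 cells expressing PDE4 endogenously. Compounds tested up to 22.9 uM final; 100 uM RO 20-1724 reference.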

Assay [16] is described as follows: qHTS Assay for Identification of Small Molecule Agonists for Hypoxia Response Element Signaling Pathway (AID 914; active = well fitted activation curve with a large enough effect in the signal ratio, with a control signal flat, not every such curve was filed as active; the % refers to the signal ratio; note: % of control where 0% means no effect). The conditions noted are these: ME-180 HRE-bla reporter, beta-lactamase ratio, CoCl2, 17 h; activation: active compounds read high. A digest of the protocol: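 ME-180 cells carrying an HRE-driven beta-lactamase reporter were treated with compounds in a titration series plus an EC50 level of CoCl2 for 17 h at 37 degrees Celsius; CCF4 readout as the 460nm/530nm ratio gave AC50 values.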

The structures appear in SMILES notation. A number with no mark means an inactive call. Inconclusive results are not listed. Active and inactive are the calls of the source. Unless noted, calls come from the whole dose curve; as a rule, active = well fitted curve in the direction sought with a large enough effect; inconclusive = small, poorly fitted or top-dose-only effect, or another doubt; inactive = no such curve, though single readings can be large; an effect the other way counts as inactive or inconclusive.

Pyruvate kinase (Leishmania mexicana), sequence (Q27686 2-499 E452W): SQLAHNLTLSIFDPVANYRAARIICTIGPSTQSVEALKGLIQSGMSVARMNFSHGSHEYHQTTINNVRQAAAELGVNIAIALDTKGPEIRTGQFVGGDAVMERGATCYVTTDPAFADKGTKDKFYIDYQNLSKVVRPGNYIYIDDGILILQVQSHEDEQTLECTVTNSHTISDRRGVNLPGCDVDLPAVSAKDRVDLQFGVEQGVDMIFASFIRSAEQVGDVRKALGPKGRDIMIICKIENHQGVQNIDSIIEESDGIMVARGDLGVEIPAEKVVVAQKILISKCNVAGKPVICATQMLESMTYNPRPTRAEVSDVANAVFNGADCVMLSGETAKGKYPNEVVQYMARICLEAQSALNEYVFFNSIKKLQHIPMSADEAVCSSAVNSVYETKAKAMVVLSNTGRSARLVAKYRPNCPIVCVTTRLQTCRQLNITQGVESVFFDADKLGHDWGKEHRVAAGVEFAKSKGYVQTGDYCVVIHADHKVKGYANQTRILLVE
Pyruvate kinase PKM (Homo sapiens), sequence (P14618 whole entry, looked up): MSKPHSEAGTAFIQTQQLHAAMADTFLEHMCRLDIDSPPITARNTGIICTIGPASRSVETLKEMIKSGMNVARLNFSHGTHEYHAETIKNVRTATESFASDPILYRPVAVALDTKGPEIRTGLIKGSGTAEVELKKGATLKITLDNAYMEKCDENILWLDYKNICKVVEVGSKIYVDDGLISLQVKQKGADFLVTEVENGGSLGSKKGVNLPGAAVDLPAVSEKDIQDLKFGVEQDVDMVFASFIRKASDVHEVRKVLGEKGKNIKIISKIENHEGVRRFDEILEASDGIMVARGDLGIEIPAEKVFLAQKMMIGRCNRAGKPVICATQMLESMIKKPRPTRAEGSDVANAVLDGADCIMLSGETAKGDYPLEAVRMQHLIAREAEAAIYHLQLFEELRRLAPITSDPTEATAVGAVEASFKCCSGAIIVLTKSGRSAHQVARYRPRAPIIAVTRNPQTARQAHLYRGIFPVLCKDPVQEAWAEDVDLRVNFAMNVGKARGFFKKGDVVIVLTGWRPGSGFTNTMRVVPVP
Guanine nucleotide-binding protein G(i) subunit alpha-1 (Homo sapiens), sequence (P63096 whole entry, looked up): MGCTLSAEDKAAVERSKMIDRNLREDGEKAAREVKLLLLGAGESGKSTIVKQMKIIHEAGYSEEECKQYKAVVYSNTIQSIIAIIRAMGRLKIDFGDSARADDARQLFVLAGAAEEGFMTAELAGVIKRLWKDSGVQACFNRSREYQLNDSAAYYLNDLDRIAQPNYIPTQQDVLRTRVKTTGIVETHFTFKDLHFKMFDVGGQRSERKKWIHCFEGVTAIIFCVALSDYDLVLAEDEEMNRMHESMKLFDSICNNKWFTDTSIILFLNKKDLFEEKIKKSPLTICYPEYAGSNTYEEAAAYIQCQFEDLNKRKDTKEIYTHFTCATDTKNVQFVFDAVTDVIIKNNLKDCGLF
3',5'-cyclic-AMP phosphodiesterase 4B (Homo sapiens), sequence (Q07343 whole entry, looked up): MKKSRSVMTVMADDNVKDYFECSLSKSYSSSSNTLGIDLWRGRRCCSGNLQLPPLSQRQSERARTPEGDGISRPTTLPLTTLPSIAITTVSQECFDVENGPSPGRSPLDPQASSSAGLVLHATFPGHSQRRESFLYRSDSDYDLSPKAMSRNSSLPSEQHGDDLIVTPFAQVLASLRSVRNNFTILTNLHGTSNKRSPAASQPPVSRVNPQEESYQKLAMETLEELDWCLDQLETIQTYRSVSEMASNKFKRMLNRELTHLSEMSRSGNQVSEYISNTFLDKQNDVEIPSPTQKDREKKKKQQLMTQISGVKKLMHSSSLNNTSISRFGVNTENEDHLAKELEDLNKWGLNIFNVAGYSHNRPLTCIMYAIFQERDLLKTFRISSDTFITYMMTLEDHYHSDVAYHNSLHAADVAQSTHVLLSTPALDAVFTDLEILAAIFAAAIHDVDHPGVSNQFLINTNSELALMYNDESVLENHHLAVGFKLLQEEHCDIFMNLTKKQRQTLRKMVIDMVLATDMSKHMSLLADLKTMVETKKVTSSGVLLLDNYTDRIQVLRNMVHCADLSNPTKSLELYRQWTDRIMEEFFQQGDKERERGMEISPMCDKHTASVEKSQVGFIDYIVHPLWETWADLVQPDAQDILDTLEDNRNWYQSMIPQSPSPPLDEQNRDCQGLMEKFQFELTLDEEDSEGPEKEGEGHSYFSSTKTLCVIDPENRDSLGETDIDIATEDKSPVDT

Regarding `FC(F)(F)c1cc(CO[C@@H]2CCCN[C@H]2c2ccccc2)cc(C(F)(F)F)c1`, the activity change, negative = inhibition in [1] was 16.5% [at 38 µM]. Moreover, the activity, negative = inhibition in assay [2] was -14.5% [at 38 µM]. Also, the Potency was > 46 µM in assay [3], > 46 µM in [4] and 10 µM (active) in assay [8]. Moreover, the Potency result in assay [5], in assay [7], in [9], in assay [10] and in assay [11] was “inactive” in each case. Further, the compound was called inactive in assay [6], in [12], in [13] and in [14].

With `CC[C@]1(O)C[C@H]2CN(CCc3c([nH]c4ccccc34)[C@](C(=O)OC)(c3cc4c(cc3OC)N(C)[C@@H]3[C@](O)(C(=O)OC)[C@H](OC(C)=O)[C@]5(CC)C=CCN6CC[C@]43[C@@H]65)C2)C1`, the activity change, negative = inhibition in [1] was 0.463% [at 38 µM]. Also, the activity, negative = inhibition in [2] was -18.9% [at 38 µM]. The Potency in [3] and in assay [4] was > 46 µM each time. In addition, the Potency entry in [5], in assay [15] and in [11] was “inactive” throughout. Also, the compound was classed as inactive in assay [6], in [12], in [13] and in assay [14].

With `NC(=O)CSc1nc(N)c2c3c(sc2n1)CCCCC3`, the activity change, negative = inhibition in assay [1] is -8.37%. Further, the activity, negative = inhibition in assay [2] was -4.35%. Also, the Potency in assay [3] was > 20.6 µM. Besides, the activation in [16] was -10.3%.

These data come from PubChem BioAssay (NCATS).
